Test results from PubChem BioAssay AID434970 (Sanford-Burnham Center for Chemical Genomics, 2010).
The campaign covered roughly 11,000 compounds. About 310 (2.8%) were called active. No stated cut-off is given here; in the data, active means activity change below about -85%; inactive means the rest. This excerpt belongs to a sample that is enriched for actives.

Test system: intestinal alkaline phosphatase [Mus musculus]
Test: mouse intestinal phosphatase enzyme activation – biochemical, luminescence, single concentration, confirmation (AID 434970)
Conditions: purified mouse IAP, CDP-Star luminescence, 30 min, at 10 µM; activation factor: measured here: IAP activation factor, stronger effect = higher value; activity change, negative = activation: stronger effect = lower value

SMILES | activation factor | activity change, negative = activation
O=C(Nc1ccc(S(=O)(=O)N2CCCCCC2)cc1)C1CCCO1 (centres undefined) | 0.946 | 5.4% (inactive)
COc1ccc(CCNC(=O)CC2COc3ccccc3O2)cc1OC (centres undefined) | 1.06 | -5.55% (inactive)
O=C(c1ccco1)N1CCN(CC(O)Cn2c3ccccc3c3ccccc32)CC1 (centres undefined) | 0.97 | 2.95% (inactive)
O=C(CCl)Oc1ccc2occ(C(=O)c3cccs3)c2c1 | 0.89 | 11% (inactive)
COc1ccccc1NC(=O)CCNS(=O)(=O)c1ccc2[nH]c(=O)oc2c1 | 0.265 | 73.5% (inactive)
O=C(CCN1C(=O)c2ccccc2C1=O)NC(=S)Nc1cccc(Cl)c1 | 0.956 | 4.4% (inactive)
CCOC(=O)C1=C(C)OC(N)=C(C#N)C1c1cc2cc(C)ccc2nc1N1CCCCC1 (centres undefined) | 1.02 | -1.65% (inactive)
Cc1onc(-c2ccccc2)c1C(=O)Nc1ccnn1C1CCCCC1 | 0.923 | 7.65% (inactive)
Cc1ccc(S(=O)(=O)N(CC(=O)Nc2cccc(N(C)S(C)(=O)=O)c2)c2ccc(Cl)c(Cl)c2)cc1 | 1.73 | -73.1% (inactive)
COC(=O)c1ccccc1NC(=O)CCS(=O)(=O)c1ccc(Br)s1 | 1.05 | -5% (inactive)
CC1CCN(C(=O)c2ccc(NC(=O)C3CCCO3)cc2)CC1 (centres undefined) | 1.06 | -5.95% (inactive)
COc1ccc(CCNc2nc(-c3ccco3)cc(C(F)(F)F)n2)cc1OC | 0.889 | 11.2% (inactive)
CCOc1ccccc1C1N(c2ccc(F)cc2)C(=O)C2CCCN21 (centres undefined) | 0.988 | 1.2% (inactive)
CCOC(=O)c1c(-c2ccccc2)csc1NC(=O)COc1ccc2c(C)cc(=O)oc2c1 | 0.967 | 3.3% (inactive)
O=C(CCN1CCN(C/C=C/c2ccccc2)CC1)Nc1ccccc1 | 1.08 | -8% (inactive)
S=C(NCc1cccc(Cl)c1)NC1CCCCC1 | 1.14 | -14.3% (inactive)
O=C(Nc1ccccc1)Nc1cccc(Cl)c1 | 2.11 | -111% (active)
Cc1cc(NC(=O)C2CCN(S(=O)(=O)c3cnc[nH]3)CC2)ccc1Br | 0.935 | 6.5% (inactive)
Cc1cc(C)cc(NC2=NC3(CCCCC3)N=C(N)N2)c1 | 3.22 | -222% (active)
COc1cc(C2CC(=O)Oc3ccc(C(C)(C)C)cc32)cc(OC)c1OC (centres undefined) | 1.07 | -6.8% (inactive)
Cc1cc2cc(CNC(=S)NCc3ccccc3)ccc2n1C | 1.2 | -20% (inactive)

SMILES | activation factor | activity change, negative = activation
Cn1cccc1C(=O)OCC(=O)Nc1ccc2c(c1)CCC2 | 1.05 | -5.05% (inactive)
O=C(C[C@H]1C[C@H](C(=O)N2CCOCC2)[C@@]2(CCC3CCCC3)c3[nH]c4cc(-c5ccco5)ccc4c3CCN2C1=O)NCCc1ccccn1 | 1.17 | -17.2% (inactive)
CCOC(=O)c1ccc(N2CCN(c3ccccc3F)CC2)c(NC(=O)Nc2cccc(OC)c2)c1 | 4.62 | -362% (active)
Cc1cc(C)c(S(=O)(=O)NNC(=O)C2CCN(Cc3ccccc3)CC2)c(C)c1 | 0.968 | 3.2% (inactive)
O=c1oc2cc(OCc3ccc([N+](=O)[O-])cc3)ccc2c2c1CCCC2 | 0.909 | 9.15% (inactive)
O=C(Nc1ccccc1)Nc1csc2ccccc12 | 2.08 | -108% (active)
Cc1c(Cl)cccc1NC(=S)NCc1ccccc1 | 1.04 | -4% (inactive)
CCOc1ccc(C2C(C#N)=C(N)N(c3sc4c(c3C#N)CCCC4)C3=C2C(=O)CCC3)cc1 (centres undefined) | 0.903 | 9.65% (inactive)
CCCn1c(Nc2ccccc2C)nc2ccccc21 | 0.988 | 1.25% (inactive)
COc1ccccc1CNC(=O)Cn1cccc1 | 0.944 | 5.65% (inactive)
C[C@@H]1CN([C@@H](C)CO)C(=O)c2cccc(NC(=O)Nc3ccc(F)cc3)c2O[C@@H]1CN(C)Cc1ccc(Oc2ccccc2)cc1 | 2.17 | -117% (active)
CCn1nnnc1SCC(=O)c1cccc(OC)c1 | 0.96 | 4.05% (inactive)
C#CCOCCOCCOCCNc1nc(N2CCN(C(=O)[C@H](Cc3cc4ccccc4[nH]3)n3cc([C@@H](N)C(C)CC)nn3)CC2)nc(N2CCN(C(=O)[C@H](Cc3cc4ccccc4[nH]3)n3cc([C@@H](N)Cc4ccc(O)cc4)nn3)CC2)n1 (some centres undefined) | 1.43 | -42.8% (inactive)
COc1cccc(NC(=O)Nc2ccc3c(c2)N(C)C(=O)CS3)c1 | 0.986 | 1.5% (inactive)
CCN(CC)c1nc(N)c2c(N)n(-c3ccccc3C)c(=S)c(C#N)c2c1C#N | 0.823 | 17.8% (inactive)
Cc1ccc(C(=O)Nc2nncs2)cc1S(=O)(=O)N1CCOCC1 | 0.927 | 7.35% (inactive)
NS(=O)(=O)c1cc(C(=O)NC2CCSc3ccccc32)ccc1Cl (centres undefined) | 0.16 | 84% (inactive)
COC(=O)c1ccc(S(=O)(=O)N2CCCCCC2)cc1 | 0.874 | 12.6% (inactive)
CCOC(=O)N1CCN(C(=O)c2ccc3c(=O)n(CCC4=CCCCC4)c(=O)[nH]c3c2)CC1 | 0.936 | 6.4% (inactive)
Cc1ccc2[nH]c3c(NCc4ccccc4)ncnc3c2c1 | 2.49 | -149% (active)
O=C(Nc1ccc(Cl)cc1)N[C@@H]1c2c(ccc3ccccc23)OC[C@@H]1CO | 4.85 | -385% (active)
